The panel holds about 83,000 compounds, 20% with a hit somewhere; the sample as a whole holds those more often.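 For each line, cells grew in 96-well plates with the test compound present at a single concentration for 48 hours.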 Activity calls are given as the source filed them. Rule for the calls: active = growth percent below 10; inactive = the rest.
What was measured:
Test in all cases: NCI-60 one-dose screen, 48 h (100 = growth as untreated, 0 = no growth, -100 = all killed)
Settings in all cases: 10 µM unless noted
[1] = system: SK-MEL-2 melanoma
[2] = system: EKVX NSCLC
[3] = system: SN12C renal
[4] = system: UO-31 renal
[5] = system: TK-10 renal
[6] = system: ACHN renal
[7] = system: A498 renal
[8] = system: CCRF-CEM leukemia
[9] = system: MOLT-4 leukemia
[10] = system: CAKI-1 renal

Measured: growth

NCCCCCNc1noc(Cc2c[nH]c3cc(Br)ccc23)n1
active: [1] 4.12% | [8] 2.39%
inactive: [2] 33% | [3] 42.7% | [4] 41.8% | [5] 38.6% | [6] 52.2% | [7] 16.1% | [9] 29.3%

N#CC1=C(N)Oc2c(ccc3ccccc23)C1c1cc2ccccc2n2nnnc12 (centres undefined)
inactive: [1] 12% | [2] 52.1% | [3] 27.3% | [4] 25.9% | [5] 37.3% | [6] 22.7% | [10] 31.6% | [9] 10.6%
active: [7] -2.46% | [8] -5.43%

O=CN1N=C(c2cccc(Nc3ccncc3)c2)CC1c1ccc2c(c1)OCO2 (centres undefined)
inactive: [1] 85.5% | [2] 67.6% | [3] 99.3% | [4] 86.9% | [5] 109% | [6] 97.2% | [10] 80.7% | [7] 96.5% | [8] 86.1% | [9] 92.3%

CN1C(=O)N(C)C2C1NN=c1s/c(=C\c3ccc(F)cc3)c(=O)n12 (centres undefined)
inactive: [1] 48.6% | [2] 63.8% | [3] 36.3% | [4] 39.8% | [5] 65.1% | [6] 39.2% | [8] 18.1% | [9] 23.2%
active: [7] 9.72%

CC(=O)O[C@H]1CC[C@@]2(C)C(=CC[C@@H]3[C@@H]2CC[C@]2(C)C(Cl)=C(c4nc5ccc(Cl)cn5c4NC(C)(C)C)C[C@@H]32)C1
inactive: [1] 99.9% | [2] 88.1% | [3] 97.7% | [4] 86.6% | [5] 89.3% | [6] 92.1% | [7] 92.8% | [8] 92.3% | [9] 101%

COc1cc2c(c(OC)c1OC)CCC(c1cccc(NC(=O)c3cccc(Cl)c3)c1)O2 (centres undefined)
inactive: [1] 95.7% | [2] 85.9% | [3] 92% | [4] 64.2% | [5] 90.2% | [6] 90.7% | [7] 63.9% | [8] 78.2% | [9] 57.9%

Nc1nc(Nc2ccc([N+](=O)[O-])cc2O)nc(C(Cl)(Cl)Cl)n1
inactive: [1] 79% | [2] 106% | [3] 80.6% | [4] 71.7% | [5] 92.4% | [6] 79.7% | [7] 36.5% | [8] 19.3% | [9] 25.8%

CCOC(=O)C1=C(c2ccccc2)N=C2SC=C(c3cccc([N+](=O)[O-])c3)N2C1c1ccc(O)cc1 (centres undefined)
inactive: [1] 96.7% | [2] 99.3% | [3] 96% | [4] 91% | [5] 104% | [6] 106% | [7] 78.9% | [8] 98.1% | [9] 111%

Cn1cc(-c2nc(-c3c[nH]c4ccncc34)cs2)c2cc(F)ccc21
active: [1] -58.7% | [2] -75.4% | [3] -87.9% | [4] -93.2% | [5] -49.3% | [6] -99.6% | [7] -63.5% | [8] -41.6% | [9] -58.3%

CO[C@]12C=C/C(=C(/C(=O)OCc3cccnc3)C(=O)CCCCCCCC[C@]3(OC)C=C/C(=C(/C(=O)OCc4cccnc4)C(=O)CCCCCCCC1)O3)O2
active: [1] -44.8% | [2] -53.8% | [3] -46.1% | [4] -40.7% | [5] -13.8% | [10] -29.7% | [7] -88.4% | [8] -23.2% | [9] -13.1%

Cc1ccc(C23CCC(=O)N2CCc2cncn23)cc1 (centres undefined)
inactive: [1] 107% | [2] 104% | [3] 99% | [4] 96.8% | [5] 91.7% | [10] 107% | [7] 96.8% | [8] 95.1% | [9] 104%

COc1cccc(C2C3=C(COC3=O)N(CCO)c3cc4c(cc32)OCCO4)c1 (centres undefined)
inactive: [1] 78.1% | [2] 39.7% | [3] 31% | [4] 75% | [5] 66.9% | [10] 41.6% | [8] 11.5% | [9] 11.8%
active: [7] -21.8%

O=C1C2C(c3cccs3)C=C(c3ccc(Cl)cc3)N2C(=S)N1c1ccccc1 (centres undefined)
inactive: [1] 102% | [2] 109% | [3] 95.8% | [4] 71.4% | [5] 116% | [10] 91.3% | [7] 88.6% | [8] 98.3% | [9] 95.4%

O=c1ccc2c(ccc3ncccc32)o1
inactive: [1] 112% | [2] 118% | [3] 106% | [4] 77.1% | [5] 105% | [10] 90% | [7] 81.8% | [8] 104% | [9] 92.7%

COc1cccc2cc(N(C)c3ncnc4ccccc34)ccc12
inactive: [1] 30.1% | [2] 43.8% | [3] 20.9% | [4] 25.4% | [5] 51% | [10] 10.8% | [8] 22% | [9] 16.8%
active: [7] -7.44%

COc1ccc(/C=C\c2cc(OC)c(OC)c(OC)c2)cc1OCC(=O)Nc1nc2ccccc2s1
inactive: [1] 26.7% | [2] 55.8% | [3] 34.9% | [6] 16.9% | [7] 25.1% | [8] 35.3%
active: [4] 4.73% | [5] 4.64% | [9] 6.31%

C=C(c1ccc(C(=O)O)c(F)c1)c1cc2c(cc1C)C(C)(C)C=CC2(C)C
inactive: [1] 87.1% | [2] 69.9% | [3] 83.1% | [4] 81.4% | [5] 94.4% | [10] 81.7% | [7] 75.8% | [8] 85.3% | [9] 87.3%

Cn1cc(-c2nc(-c3c[nH]c4c(Cl)nccc34)cs2)c2ccccc21
inactive: [1] 99.2% | [2] 86.7% | [3] 94.5% | [4] 94.6% | [5] 81.2% | [10] 87% | [7] 77.8% | [8] 92.3% | [9] 83.9%

CCN1C(=O)N(CC)C2C1NN=c1s/c(=C\c3ccc([N+](=O)[O-])cc3)c(=O)n12 (centres undefined)
inactive: [1] 70.4% | [2] 52.3% | [3] 29.6% | [4] 37.5% | [5] 69.1% | [6] 41.9% | [7] 18.6% | [8] 11.2% | [9] 15.8%

NCCNc1ccc([N+](=O)[O-])cc1
inactive: [1] 97.2% | [2] 137% | [3] 103% | [4] 87.1% | [5] 96.2% | [10] 113% | [7] 106% | [8] 94.5% | [9] 96.2%

Nc1ncnc2c1N=C(c1ccc([N+](=O)[O-])cc1)CC(c1ccc3c(c1)OCO3)N2 (centres undefined)
inactive: [1] 59.6% | [2] 86% | [3] 102% | [4] 55.7% | [5] 107% | [6] 88.3% | [7] 87.4% | [8] 65% | [9] 84.1%

N#C/C(=C/C=C/c1ccccc1)S(=O)c1ccccc1 (centres undefined)
active: [1] -15.9% | [2] -6.51% | [3] -52.5% | [4] -63.4% | [5] -89.8% | [10] -25.6% | [7] -68.4% | [8] -5.68% | [9] -1.2%

COC(=O)c1c(C)nc(C)c2c1C(=O)C(Br)=C(NCCN1CCOCC1)C2=O
inactive: [1] 99.4% | [2] 100% | [3] 89.5% | [4] 86.5% | [5] 108% | [10] 91.4% | [7] 92.4% | [8] 97.3% | [9] 99.3%

COc1ccc(-c2cc(-c3ccc(Nc4nc(Nc5ccc(Cl)cc5)nc(Nc5ccc(Cl)cc5)n4)cc3)no2)cc1
active: [9] 9.97%
inactive: [1] 58.1% | [2] 76.3% | [3] 94% | [4] 65.3% | [5] 108% | [10] 83.3% | [7] 86.8% | [8] 38.9%

COc1ccc2c(O)cc3c(c2c1)[C@H](CCl)CN3C(=O)c1cc2cc(NC(=O)CCN3CCOCC3)ccc2[se]1
active: [1] -84.3% | [2] -59.3% | [3] -88.1% | [4] -46.9% | [5] -32.2% | [10] -26.3% | [7] -90.9%
inactive: [8] 76% | [9] 74.2%

CN1CC(c2ccccc2)C(C(=O)c2ccc(Br)cc2)C12C(=O)Nc1ccccc12 (centres undefined)
inactive: [1] 99.2% | [2] 91.8% | [3] 94.5% | [4] 65.9% | [5] 109% | [10] 63.2% | [7] 105% | [8] 102% | [9] 92.1%

O=C(NS(=O)(=O)c1ccccc1)n1cc(-c2ccncc2)c(-c2cc(O)cc(Cl)c2)n1
inactive: [1] 95.5% | [2] 107% | [3] 100% | [4] 91.9% | [5] 127% | [10] 94.2% | [7] 103% | [8] 87.4% | [9] 79.3%

O=C1OCC2=C1C(c1cccc(F)c1)c1cc3c(cc1N2CCO)CCC3 (centres undefined)
inactive: [1] 27% | [2] 40.9% | [3] 26.7% | [4] 37.8% | [5] 57.5% | [10] 32.5% | [9] 11.4%
active: [7] 5.8% | [8] 5.27%

— PubChem BioAssay (NCI)
